# For some assays here: Entries with a potency or affinity are not part of this list.
# Assays:
# Parameters in all cases: scale not given: direction of the effect not stated beside the values
# [1] = target: Protein translocase subunit SecA (Escherichia coli (strain K12)) (UniProt P10408); experiment: Assay to Identify E. coli SecA ATPase Inhibitors; type: functional; settings: 30 µM
# [2] = target: T1, Ubiquitin-activating enzyme e1, putative (Leishmania donovani (strain BPK282A1)) (UniProt E9BSI1); experiment: Leishmania donovani Ubiquitin Activating Enzyme (LdE1); type: functional; settings: 30 µM
# T1 sequence (whole entry): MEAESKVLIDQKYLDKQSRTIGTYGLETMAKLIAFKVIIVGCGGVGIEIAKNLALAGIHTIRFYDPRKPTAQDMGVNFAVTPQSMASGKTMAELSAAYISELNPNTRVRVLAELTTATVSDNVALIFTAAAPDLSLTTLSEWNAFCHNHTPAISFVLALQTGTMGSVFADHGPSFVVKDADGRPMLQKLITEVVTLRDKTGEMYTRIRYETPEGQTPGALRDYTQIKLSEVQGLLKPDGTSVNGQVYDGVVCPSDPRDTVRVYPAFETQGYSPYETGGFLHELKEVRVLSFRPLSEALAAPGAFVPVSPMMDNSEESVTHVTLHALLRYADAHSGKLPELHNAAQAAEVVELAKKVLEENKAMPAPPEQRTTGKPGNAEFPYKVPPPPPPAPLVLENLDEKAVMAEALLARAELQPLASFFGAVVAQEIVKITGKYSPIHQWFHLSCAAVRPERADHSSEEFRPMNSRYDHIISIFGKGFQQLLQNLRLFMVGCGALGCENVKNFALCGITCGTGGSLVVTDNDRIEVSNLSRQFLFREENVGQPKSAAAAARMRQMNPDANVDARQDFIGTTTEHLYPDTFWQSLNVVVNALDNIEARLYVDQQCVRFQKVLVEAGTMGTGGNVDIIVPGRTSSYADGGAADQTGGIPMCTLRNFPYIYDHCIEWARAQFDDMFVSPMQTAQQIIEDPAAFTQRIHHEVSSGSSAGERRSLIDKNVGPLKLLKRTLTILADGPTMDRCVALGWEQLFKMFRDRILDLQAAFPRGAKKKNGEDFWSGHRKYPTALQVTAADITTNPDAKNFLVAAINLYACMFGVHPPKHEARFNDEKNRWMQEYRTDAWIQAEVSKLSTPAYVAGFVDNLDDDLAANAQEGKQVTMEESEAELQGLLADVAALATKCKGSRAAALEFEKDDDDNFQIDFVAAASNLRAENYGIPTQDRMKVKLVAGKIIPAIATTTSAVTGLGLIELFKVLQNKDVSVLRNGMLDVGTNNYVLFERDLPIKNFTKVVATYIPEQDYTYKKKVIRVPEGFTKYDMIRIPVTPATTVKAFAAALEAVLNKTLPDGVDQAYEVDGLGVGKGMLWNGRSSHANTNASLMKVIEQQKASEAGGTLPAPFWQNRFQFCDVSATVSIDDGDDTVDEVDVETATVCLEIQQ
# [3] = target: AMP-activated protein kinase, AMPK (Homo sapiens) (UniProt P54646+O43741+P54619+Q9UGJ0+Q9Y478+Q13131+Q9UGI9); experiment: AMP-dependent Kinase enzyme assay. An in vitro enzyme assay that detects ADP turnover that is directly proportional to AMPK activity. This uses naive AMPK that is activated during the assay with MK-8722; type: functional; settings: 30 µM
# [4] = target: Sialic acid-binding Ig-like lectin 9 (Homo sapiens) (UniProt Q9Y336); experiment: Hs-Siglec9 ALPHAscreen SOP 20170721; settings: 10 µM
# Chain of Sialic acid-binding Ig-like lectin 9 (Homo sapiens) (Q9Y336 whole entry): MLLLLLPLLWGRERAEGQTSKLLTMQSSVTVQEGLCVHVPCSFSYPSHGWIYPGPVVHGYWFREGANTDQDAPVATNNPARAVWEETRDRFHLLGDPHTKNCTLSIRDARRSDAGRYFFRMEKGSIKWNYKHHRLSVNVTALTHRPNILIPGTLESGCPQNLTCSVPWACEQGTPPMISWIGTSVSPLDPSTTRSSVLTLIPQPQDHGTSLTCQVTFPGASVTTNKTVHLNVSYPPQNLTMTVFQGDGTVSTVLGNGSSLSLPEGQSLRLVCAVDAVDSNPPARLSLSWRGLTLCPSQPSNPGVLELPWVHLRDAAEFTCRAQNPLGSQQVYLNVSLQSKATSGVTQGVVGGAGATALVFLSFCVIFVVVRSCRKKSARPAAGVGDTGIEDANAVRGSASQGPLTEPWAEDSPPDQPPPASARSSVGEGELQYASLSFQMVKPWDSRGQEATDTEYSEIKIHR
# Trypanosoma cruzi = experiment: Trypanosoma cruzi phosphomannomutase and mannose-1-phosphate guanylyltransferase assay; type: functional; settings: 10 µM
# [5] = target: T2, Arginase-2, mitochondrial (Homo sapiens) (UniProt P78540); experiment: in vitro enzyme assay to detect the production of urea directly proportional to the activity of Arginase II; type: functional; settings: 33.3 µM; note: in the data most compounds retested in dose-response had high values
# T2 sequence (whole entry): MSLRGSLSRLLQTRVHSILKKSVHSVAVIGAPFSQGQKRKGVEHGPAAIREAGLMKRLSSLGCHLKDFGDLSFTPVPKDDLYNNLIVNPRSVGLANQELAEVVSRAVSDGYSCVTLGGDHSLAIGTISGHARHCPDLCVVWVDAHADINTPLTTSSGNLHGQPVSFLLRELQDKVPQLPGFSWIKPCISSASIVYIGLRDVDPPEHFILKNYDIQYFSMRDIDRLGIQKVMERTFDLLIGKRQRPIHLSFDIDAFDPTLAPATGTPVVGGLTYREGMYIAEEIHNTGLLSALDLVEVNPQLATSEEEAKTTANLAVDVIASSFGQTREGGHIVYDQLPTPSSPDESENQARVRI
# [6] = target: T3, Proteasome subunit beta (Trypanosoma cruzi) (UniProt O96673); experiment: Trypanosoma cruzi proteasome chymotrypsin-like activity (TcProtChymo) assay.; note: in the data most compounds retested in dose-response had high values; type: functional; settings: 9.37 µM
# T3 sequence (whole entry): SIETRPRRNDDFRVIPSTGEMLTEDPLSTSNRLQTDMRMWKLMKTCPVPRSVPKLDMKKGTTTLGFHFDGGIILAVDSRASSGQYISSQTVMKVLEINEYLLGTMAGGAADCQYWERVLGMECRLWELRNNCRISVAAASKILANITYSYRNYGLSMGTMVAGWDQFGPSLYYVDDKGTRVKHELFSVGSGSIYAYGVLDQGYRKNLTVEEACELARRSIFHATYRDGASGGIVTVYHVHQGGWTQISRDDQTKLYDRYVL
# Homo sapiens = organism: Homo sapiens; experiment: To identify inhibition of the IFN signalling (Jak-Stat) pathway via expression of an eGFP reporter gene under the control of an IFN-stimulated response element (ISRE) containing MxA promoter.; type: functional; settings: 30 µM
# [7] = target: T4, Tyrosyl-tRNA synthetase, putative (Trypanosoma cruzi (strain CL Brener)) (UniProt Q4DSP6); experiment: Trypanosoma cruzi tyrosyl tRNA synthetase (TcYRS) _High Tyrosine SOP; type: functional; settings: 30 µM; note: in the data most compounds retested in dose-response had high values
# T4 sequence (whole entry): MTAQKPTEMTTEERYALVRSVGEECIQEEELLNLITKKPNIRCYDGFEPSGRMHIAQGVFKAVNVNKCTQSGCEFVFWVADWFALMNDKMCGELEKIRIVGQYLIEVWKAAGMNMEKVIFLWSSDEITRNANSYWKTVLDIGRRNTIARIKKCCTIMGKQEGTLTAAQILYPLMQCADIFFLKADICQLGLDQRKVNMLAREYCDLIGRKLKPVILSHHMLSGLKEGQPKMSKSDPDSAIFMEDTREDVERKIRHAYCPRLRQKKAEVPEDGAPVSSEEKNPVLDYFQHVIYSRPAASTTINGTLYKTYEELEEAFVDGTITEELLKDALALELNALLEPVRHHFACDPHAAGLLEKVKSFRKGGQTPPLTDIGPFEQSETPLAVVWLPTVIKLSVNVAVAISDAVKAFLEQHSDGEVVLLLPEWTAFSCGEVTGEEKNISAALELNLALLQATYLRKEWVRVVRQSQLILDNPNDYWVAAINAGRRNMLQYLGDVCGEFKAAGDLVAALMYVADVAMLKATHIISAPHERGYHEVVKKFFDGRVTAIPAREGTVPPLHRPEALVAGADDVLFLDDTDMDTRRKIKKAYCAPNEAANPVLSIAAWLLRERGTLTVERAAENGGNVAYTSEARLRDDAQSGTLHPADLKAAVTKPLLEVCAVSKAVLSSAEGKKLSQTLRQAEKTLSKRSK
# [8] = target: T4, Tyrosyl-tRNA synthetase, putative (Trypanosoma cruzi (strain CL Brener)); experiment: Trypanosoma cruzi tyrosyl tRNA synthetase (TcYRS) SOP; type: functional; settings: 30 µM
# [9] = target: Chromo domain-containing protein 1 (Saccharomyces cerevisiae (strain ATCC 204508 / S288c) (Baker's yeast)) (UniProt P32657); experiment: ScCHD-1 Enzyme Inhibition Assay; type: functional; settings: 30 µM; note: in the data most compounds retested in dose-response had high values
# Chain of Chromo domain-containing protein 1 (Saccharomyces cerevisiae (strain ATCC 204508 / S288c) (Baker's yeast)) (P32657 whole entry, the tested form may be a part): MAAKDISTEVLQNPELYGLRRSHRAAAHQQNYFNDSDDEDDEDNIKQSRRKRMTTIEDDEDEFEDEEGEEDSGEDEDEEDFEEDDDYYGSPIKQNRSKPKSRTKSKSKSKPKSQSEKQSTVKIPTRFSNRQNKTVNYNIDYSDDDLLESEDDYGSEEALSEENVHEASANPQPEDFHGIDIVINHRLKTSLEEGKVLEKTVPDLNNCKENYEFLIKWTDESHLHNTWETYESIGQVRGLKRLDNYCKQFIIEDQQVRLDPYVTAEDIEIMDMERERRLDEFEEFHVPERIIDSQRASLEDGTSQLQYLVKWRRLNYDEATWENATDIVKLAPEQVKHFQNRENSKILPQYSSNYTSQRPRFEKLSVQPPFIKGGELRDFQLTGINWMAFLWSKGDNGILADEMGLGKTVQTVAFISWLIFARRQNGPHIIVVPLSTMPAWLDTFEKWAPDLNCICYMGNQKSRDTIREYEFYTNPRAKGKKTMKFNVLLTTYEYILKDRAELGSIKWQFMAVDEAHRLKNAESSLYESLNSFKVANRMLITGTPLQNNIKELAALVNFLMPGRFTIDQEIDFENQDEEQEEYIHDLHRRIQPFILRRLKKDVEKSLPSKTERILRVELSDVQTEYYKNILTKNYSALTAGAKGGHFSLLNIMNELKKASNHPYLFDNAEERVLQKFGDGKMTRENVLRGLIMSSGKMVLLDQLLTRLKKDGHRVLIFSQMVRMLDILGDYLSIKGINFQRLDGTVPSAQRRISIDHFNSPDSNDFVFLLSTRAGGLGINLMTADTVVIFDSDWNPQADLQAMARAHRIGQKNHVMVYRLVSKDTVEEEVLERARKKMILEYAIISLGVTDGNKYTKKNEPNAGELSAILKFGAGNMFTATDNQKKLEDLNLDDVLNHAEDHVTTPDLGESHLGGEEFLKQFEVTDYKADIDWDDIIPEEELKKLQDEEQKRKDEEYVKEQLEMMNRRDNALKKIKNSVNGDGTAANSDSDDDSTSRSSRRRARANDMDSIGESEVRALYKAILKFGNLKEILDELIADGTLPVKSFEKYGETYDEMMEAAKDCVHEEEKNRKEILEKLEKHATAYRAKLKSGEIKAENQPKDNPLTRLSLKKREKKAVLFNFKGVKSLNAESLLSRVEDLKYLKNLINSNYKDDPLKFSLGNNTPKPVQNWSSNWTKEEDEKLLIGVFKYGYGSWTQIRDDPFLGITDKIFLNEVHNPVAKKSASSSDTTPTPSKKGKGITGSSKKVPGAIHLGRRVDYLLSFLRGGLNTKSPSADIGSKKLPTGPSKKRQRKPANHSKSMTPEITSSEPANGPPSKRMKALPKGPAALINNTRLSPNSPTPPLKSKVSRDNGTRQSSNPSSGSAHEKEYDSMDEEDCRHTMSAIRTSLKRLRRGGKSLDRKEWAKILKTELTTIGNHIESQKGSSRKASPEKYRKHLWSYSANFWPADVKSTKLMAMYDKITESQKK
# Chain of Protein translocase subunit SecA (Escherichia coli (strain K12)) (P10408 whole entry): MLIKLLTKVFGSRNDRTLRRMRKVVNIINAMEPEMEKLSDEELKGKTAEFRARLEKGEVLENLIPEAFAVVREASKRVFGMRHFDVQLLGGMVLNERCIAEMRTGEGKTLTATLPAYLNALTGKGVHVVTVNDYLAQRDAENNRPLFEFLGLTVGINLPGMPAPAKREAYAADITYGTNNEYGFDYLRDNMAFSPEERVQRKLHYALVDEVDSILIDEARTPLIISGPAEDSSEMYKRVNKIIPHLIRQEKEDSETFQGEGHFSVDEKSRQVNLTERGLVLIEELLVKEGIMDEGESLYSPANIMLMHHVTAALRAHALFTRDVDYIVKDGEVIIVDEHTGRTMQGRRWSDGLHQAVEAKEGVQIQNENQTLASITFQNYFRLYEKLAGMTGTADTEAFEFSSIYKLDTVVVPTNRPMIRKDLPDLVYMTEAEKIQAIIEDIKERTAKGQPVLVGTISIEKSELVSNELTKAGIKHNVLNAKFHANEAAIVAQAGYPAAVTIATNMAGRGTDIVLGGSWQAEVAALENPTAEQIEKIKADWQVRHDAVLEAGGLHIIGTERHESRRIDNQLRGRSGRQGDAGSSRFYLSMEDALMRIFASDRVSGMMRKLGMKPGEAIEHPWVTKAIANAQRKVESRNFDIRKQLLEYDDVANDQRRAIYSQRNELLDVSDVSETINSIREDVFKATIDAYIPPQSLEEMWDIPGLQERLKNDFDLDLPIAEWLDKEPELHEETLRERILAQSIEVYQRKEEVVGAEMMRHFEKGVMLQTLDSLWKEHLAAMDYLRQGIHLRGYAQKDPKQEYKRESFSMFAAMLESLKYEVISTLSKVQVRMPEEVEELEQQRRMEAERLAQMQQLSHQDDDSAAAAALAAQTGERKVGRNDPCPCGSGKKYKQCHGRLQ
SMILES,Percent Effect [1] [%],Percent Effect [2] [%],Percent Effect [3] [%],Percent Effect [4] [%],Percent Effect (Trypanosoma cruzi) [%],Percent Effect [5] [%],Percent Effect [6] [%],Percent Effect (Homo sapiens) [%],Percent Effect [7] [%],Percent Effect [8] [%],Percent Effect [9] [%]
O=C1NC2(CCN(C(=O)Cc3ccsc3)CC2)CC1c1ccncc1 (stereo not given),2.65,10.4,2.31,-7.01,-7.99,16.1,11.1,5.79,6.35,14.1,-9.26
CCCNC(=O)C(C)NC(=O)CCc1ccccc1Br (stereo not given),0.82,4.17,3.58,-5.62,-9.43,4.42,16.5,8.51,0,5.13,-1.03
Oc1nc(N2CCOCC2)nc2c1CCN(Cc1cccnc1)CC2,-4.93,6.76,7.05,1.25,-1.98,-3.48,5.15,3.87,4.3,11.7,-8.38
O=C(NCCN1CCOCC1)c1n[nH]c(=O)c2ccccc12,-3.44,28.6,-3.48,5.43,6.37,-3.56,14.2,12.3,4.85,21.9,-9.16
Cc1ccc(CC(=O)N2CCOC(c3nc(C)n[nH]3)C2)cn1 (stereo not given),-3.84,20.8,-6.18,28.2,3.79,5.74,5.96,-6.79,6.32,12.8,-3.82
Cn1ccnc1SCc1nc(C(C)(C)NC(=O)OC(C)(C)C)no1,-5.41,18.7,-1.15,21.2,5.94,2.08,10.6,21.2,6.01,16.1,-9.46
O=C1CN(Cc2nnc(-c3ccc(Br)cc3)o2)CCN1,0.69,18.1,-9.97,2.35,2.04,-1.77,15.6,11.5,2.1,2.56,-3.39
CCn1c(CN(C)C)nnc1C1CCN(Cc2ccccc2)CC1,-0.0485,10.4,2.85,13.5,5.61,-6.9,11.7,12.4,7.53,21,-8.57
Cc1cnn(CCNCC(=O)NCc2ccccc2)c1,-0.968,5.26,-2.33,11.4,2.15,-4.68,0.0846,-25,6.4,6.17,4.48
Cc1nn(C)c(C)c1C1CCCN1CC(=O)Nc1ccncc1 (stereo not given),-3.89,-2.7,-12,-1.63,-3.49,4.41,-2.88,7.51,-0.493,-11.1,4.66

# — ChEMBL document CHEMBL3988442, “University of Dundee, Small-Polar-MMV Screening Library” (2021)
